The source made the active and inactive calls. Rule for the calls: active = hit-call score of the fitted dose curve at least 0.9, where 1 is the maximum; inactive = score below 0.9.

The experiment can be described thus: BSK_4H_SRB: Viability Assessment in the BioMAP Diversity Plus: 4H Assay (AID 2283027).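 For AC50: curves fitted both ways versus DMSO so AC50 may be loss or gain.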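 Note: cells exposed to compound for 24 h before staining.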 To be noted: primary human endothelial cells (HUVEC). In short, it runs like this:
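Human umbilical vein endothelial cells, 24 h after chemical dosing; total protein measured by 0.1% sulforhodamine B staining after 10% TCA fixation, read at 560 nm. Bidirectional fitting against DMSO.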
A word on the AC50: it is the midpoint of the concentration-response curve, whichever way the signal moves. Consider `O=C(O)C1(c2ccc3c(c2)OC[C@H](Cc2ccc(-c4ccccc4)cc2)[C@H]3O)CCCC1`, for which the AC50 is 20 µM (active).

For the molecule `N#Cc1cccnc1`, the result was inactive. Consider `Cc1cc(Cl)ccc1OC(C)C(=O)O` (centres undefined), for which the result was inactive.

As for `O=C(CCl)NCO`, the outcome was inactive.

`Nc1c(Oc2ccccc2)cc(O)c2c1C(=O)c1ccccc1C2=O`: the result was inactive. For the molecule `Oc1cc(Cl)c(Cl)cc1Cl`, the AC50 was 25.5 µM (active). Turning to `C[C@]12CC[C@@H](O)C[C@@H]1CC[C@@H]1[C@@H]2CC[C@]2(C)C(=O)CC[C@@H]12`, the result was inactive. Still for that read-out and setting: the entry for `CCC(C)(C#N)N=NC(C)(C#N)CC` (centres undefined) is “inactive”; for `NC(=O)CCl` it is “inactive”. On the same count and under the same terms, in the case of `CCCCN(CCCC)C(=S)[S-].CCCCN(CCCC)C(=S)[S-].[Ni+2]` it was “inactive”. On the same count and under the same terms, the entry for `CCCCOC(=O)COC(=O)c1ccccc1C(=O)OCCCC` is “inactive”; for `CCCCCCCCCCCCc1cccc(S(=O)(=O)O)c1` it is “inactive”. In the case of `O=C(N[C@H]1CN2CCC1CC2)c1ccc2c(c1)OCCO2`, the result was inactive. Same read-out and setting: in the case of `Clc1cccc(Cl)c1Cl` it was “inactive”. As to `Cc1cccc(OP(=O)(Oc2cccc(C)c2)Oc2cccc(C)c2)c1`, the outcome was inactive. Same read-out and setting: in the case of `c1ccc2sc(SNC3CCCCC3)nc2c1` it was “inactive”; in that of `OCCCCO`, “inactive”.

`CC(C)O.CC(C)O.OCCN(CCO)CCO.OCCN(CCO)CCO.[Ti]`: the outcome was inactive.

Turning to `Oc1c(Br)cc(Br)cc1Br`, the concentration at half-maximal activity (AC50) is 29.5 µM (active). With `Clc1cccc(Cl)c1`, the result was inactive. In the case of `CC(C)N(C(=O)CCl)c1ccccc1`, the AC50 was 24.5 µM (active). As to `Nc1ccc(N)cc1`, the result was inactive. Consider `Oc1cccc(-c2ccccc2)c1`, for which the AC50 is 20 µM (active). Consider `COCC(=O)N(c1c(C)cccc1C)[C@H](C)C(=O)OC`, for which the result was inactive. Consider `O=C1C=CC(=O)c2ccccc21`, for which the concentration at half-maximal activity (AC50) is 2.55 µM (active). For `Cc1cc(Cl)ccc1N`, the outcome was inactive. Regarding `O=C(Cc1ccccc1)OCCc1ccccc1`, the result was inactive. `O=c1oc2ccccc2c(O)c1C(CC(O)c1ccc(-c2ccc(Br)cc2)cc1)c1ccccc1` (centres undefined): the AC50 is 12.7 µM (active). For the molecule `Oc1ccc(Cc2ccc(O)cc2)cc1`, the result was inactive. In the case of `Cc1c([N+](=O)[O-])c(C)c([N+](=O)[O-])c(C(C)(C)C)c1[N+](=O)[O-]`, the result was inactive.

In the case of `CC(C)(COCC1CO1)COCC1CO1` (centres undefined), the result was inactive. As to `CCOC(=O)CC(=O)CCl`, the outcome was inactive. The same measure, in the same setting: in the case of `CCCCCCCCCCCCN(C)C` it was “inactive”; in that of `CCOP(=S)(OCC)SCS(=O)(=O)C(C)(C)C`, “inactive”.
